# Data from PubChem BioAssay (NCATS).
# Records with an inconclusive call do not appear. Values without a mark were called inactive. Calls of active or inactive are those of the source. The call rests on the fitted dose curve; in most records, active means well fitted cell-killing curve with a large enough effect; inconclusive means small, poorly fitted or top-dose-only effect; inactive means flat fitted curve, though single readings scatter.
# Test: Cell Viability - SH-SY5Y (AID 544); further: nearly all actives have a fitted effect of over 55% in size;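 on viability change, negative = cytotoxic: 0% = DMSO alone and -100% = 100 µM tamoxifen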
# Conditions: SH-SY5Y neuroblastoma cell viability; viability change, negative = cytotoxic: at 92.2 µM (top of the series)
# Excerpt: NIH Chemical Genomics Center [NCGC]
# NIH Molecular Libraries Screening Centers Network [MLSCN]
# National Institutes of Environmental Health Sciences [NIEHS]
# National Toxicology Program [NTP]
# We have developed a 1536-well cell-based assay for quantitative high throughput screening (qHTS) against a number of cell lines to determine in vitro cytotoxicity of small molecules. This particular assay uses the SH-SY5Y cell line which is derived from human neuroblastoma.
# NCGC Assay Protocol Summary:
# The CellTiter-Glo luminescent cell viability assay (Promega) is a homogeneous method to measure the number of viable cells in culture. The end point readout of this assay is based on quantitation of intracellular ATP, an indicator of metabolic activity, using the luciferase reaction. Luciferase catalyzes the oxidation of beetle Luciferin to oxyluciferin and light in the presence of ATP. The luminescent signal is proportional to amount of ATP present.
# Using the CellTiter-Glo luminescent cell viability assay, the amount of cellular ATP was measured in the SH-SY5Y cell line with complete culture medium following compound treatment for 40 hours. The assay was performed in opaque white Kalypsys 1536-well plates. In the screen, tamoxifen and doxorubicin were used as positive controls. Library compounds were measured for their ability to cause acute toxicity in the cell line, as reflected by a decrease in intracellular ATP levels, in a concentration-dependent manner. […] AC50 values were determined from concentration-response data modeled with the standard Hill equation.
# qHTS protocol for CellTiter Glo SH-SY5Y cellular assay
# [Step] [Parameter] [Value] [Description]
# 1. Reagent; 5 uL; 1500 SH-SY5Y cells/well
# 2. Time; 5 hr; 37 °C incubation
# 4. Controls; 23 nL; Tamoxifen 0.34 uM to 100 uM & Doxorubicin 0.02 nM to 100 uM
# 5. Time; 40 hr; 37 °C incubation
# 6. Reagent; 5 uL; CellTiter Glo reagent
# 7. Time; 20 min; Room Temperature
# 8. Detection; Luminescence; Viewlux plate reader
# Keywords: cell viability, cytotoxicity, SH-SY5Y cell line, luminescence, NTPHTS, NTPHTS_NCGC, NIEHS, EPA, DSSTox, MLSMR, MLSCN, NIH Roadmap, qHTS, NCGC
# Potency means the concentration at half of the fitted maximal effect.
SMILES,"viability change, negative = cytotoxic",Potency
S=c1[nH]c2ccccc2s1,-22.1%,–
N=C1N=C(N)c2cc3ccccc3cc21,-99% (active),–
COc1cc(/C=C/C(=O)CC(=O)/C=C/c2ccc(O)c(OC)c2)ccc1O,–,31.6 µM (active)
Nc1ccc(O)c(C(=O)O)c1,-14.1%,–
CN(C)CCC(c1ccc(Cl)cc1)c1ccccn1 (stereo not drawn),-2.88%,–
c1cnc2c(c1)ccc1cccnc12,–,5.01 µM (active)
O=c1cc(-c2ccccc2)oc2ccccc12,-20.7%,–
CCCCCCCCCCCCCCCCCC(=O)O,-8.19%,–
CN(C)c1ccc(C(=C2C=CC(=[N+](C)C)C=C2)c2ccccc2)cc1,–,0.1 µM (active)
O=C(O)/C=C\C(=O)O,10.3%,–
CN1CCC[C@H]1c1cccnc1,2.95%,–
Oc1ccccc1O,–,10 µM (active)
c1ccc2sc(SSc3nc4ccccc4s3)nc2c1,-3.47%,–
CCCOC(=O)c1ccc(O)cc1,–,inactive
C#C[C@]1(O)CC[C@H]2[C@@H]3CCc4cc(O)ccc4[C@H]3CC[C@@]21C,–,31.6 µM (active)
CC1(C)S[C@@H]2[C@H](NC(=O)[C@H](N)c3ccccc3)C(=O)N2[C@H]1C(=O)O,-11.8%,–
Nc1ccc([N+](=O)[O-])cc1O,-16.6%,–
CC(C)NCC(O)COc1cccc2ccccc12 (stereo not drawn),-22.1%,–
